Rab9 promoter act – qHTS Assay for Rab9 Promoter Activators; Huh7 Rab9 promoter-luciferase reporter, luminescence, 24 h; Potency, µM (top dose mostly 9.22 µM), without a hit: at the highest dose activation, negative = inhibition, most hits filed as activators; 320,000 tested, 2.8% active; AID 485297, 2010; note: % of control where 0% means no effect; nearly all actives have a fitted effect of over 60% in size
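Rab9 promoter-driven luciferase in stably transfected Huh7 cells; 1500 cells/well rested 2 h, exposed to compound in DMSO for 24 h at 37 °C, 5% CO2. Luminescence read 10 min after adding luciferase reagent at ambient temperature.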
SMN2 splice up – qHTS Assay for Enhancers of SMN2 Splice Variant Expression | HEK293 SMN2-luciferase splicing reporter, luminescence, 30-36 h | Potency, µM (titrated, usually from 46.1 µM), without a hit: top-dose activity change, positive = activation, hits mostly activators | 210,000 tested, 2.8% active; note: % of control where 0% means no effect; nearly all actives have a fitted effect of over 55% in size
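HEK293 cells carry an SMN2 […]–luciferase reporter in which exon 7 inclusion puts luciferase in frame. Cells were plated 10-12 h before compound addition, then incubated 30-36 h at 37C. ONE-Glo luminescence was read; sodium butyrate at 4.5 mM final served as control.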
FLuc modulator – qHTS profiling assay for firefly luciferase inhibitor/activator using purifed enzyme and Km concentrations of substrates (counterscreen for miR-21 project); Luciferin 4-monooxygenase (Photinus pyralis), P08659; purified FLuc, Km substrates, luminescence inhibition; Potency, µM (series often up to 57.5 µM), for inactives: at the highest dose activity change, negative = inhibition, hits mostly inhibitors; 360,000 tested, 6.9% active;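 note: plate controls were vehicle for no effect and reference inhibitor for full effect; nearly all actives have a fitted effect of over 55% in size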
Target sequence (P08659 whole entry, looked up): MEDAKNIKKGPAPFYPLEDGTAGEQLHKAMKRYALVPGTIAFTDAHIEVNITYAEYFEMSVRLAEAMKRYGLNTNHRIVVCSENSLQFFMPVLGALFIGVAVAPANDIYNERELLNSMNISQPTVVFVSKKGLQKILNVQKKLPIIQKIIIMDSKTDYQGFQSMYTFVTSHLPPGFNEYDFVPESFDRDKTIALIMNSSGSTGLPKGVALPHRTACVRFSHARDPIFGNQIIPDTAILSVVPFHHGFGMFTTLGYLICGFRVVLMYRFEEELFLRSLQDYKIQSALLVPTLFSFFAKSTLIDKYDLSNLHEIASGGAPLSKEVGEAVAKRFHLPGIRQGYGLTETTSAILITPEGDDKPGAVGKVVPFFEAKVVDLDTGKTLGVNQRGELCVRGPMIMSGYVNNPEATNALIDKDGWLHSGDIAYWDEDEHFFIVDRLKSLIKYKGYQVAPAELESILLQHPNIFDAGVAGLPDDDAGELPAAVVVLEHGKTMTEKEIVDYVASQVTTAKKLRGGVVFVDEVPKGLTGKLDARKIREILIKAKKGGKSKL
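Purified P. pyralis luciferase (10nM final) with 10uM D-luciferin and 10uM ATP (Km levels) in 50mM Tris acetate pH 7.5, 10mM Mg acetate, 0.01% Tween-20, 0.05% BSA; qHTS 6-point titration, ~60 µM downward; luminescence read.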
ELG1 genotox – qHTS screen for small molecules that induce genotoxicity in human embryonic kidney (HEK293T) cells expressing luciferase-tagged ELG1. 330,000 tested, 1.3% active. Potency, µM (doses to about 46 µM), without a hit: at the top dose activity change, positive = activation, most hits filed as activators. HEK293T ELG1-luciferase reporter, luminescence, 16 h; note: % of control where 0% means no effect; nearly all actives have a fitted effect of over 60% in size
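ELG1-luciferase HEK293T cells, 2,000/well; compound pinned in; 16 hr, 37 °C, 5% CO2; ONE-Glo, 30 min RT; luminescence on CCD imager.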
NPC1 promoter act – qHTS Assay for NPC1 Promoter Activators; Huh7 NPC1 promoter luciferase reporter, 24 h; Potency, µM (series often up to 9.22 µM), inactives show top-dose activation, usual class: activators; 320,000 tested, 2.4% active; AID 485313, 2010; note: % of control where 0% means no effect; nearly all actives have a fitted effect of over 60% in size
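Stably transfected Huh7 (NPC1 promoter→luciferase), 1500 cells/well in Opti-MEM + 10% FBS, 2 h settle, then compound 24 h at 37 °C. Luminescence after 10 min with Amplite reagent.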
Numbers without * were called inactive; u = inconclusive; x = no result given; [ ] = another dose, or the depositor's remark. Rows were chosen to be rich in hits. Some 7.5% of all compounds tested hit in one or more screens of this group. Calls come from the whole dose curve; as a rule, active = well fitted curve in the direction sought with a large enough effect; inconclusive = small, poorly fitted or top-dose-only effect, or another doubt; inactive = no such curve, though single readings can be large; an effect the other way counts as inactive or inconclusive. Potency is the fitted concentration of half-maximal effect.

SMILES	Rab9 promoter act	SMN2 splice up	FLuc modulator	ELG1 genotox	NPC1 promoter act
C/C(=N\NC(=O)c1ccc(CN2CCOCC2)cc1)c1cccc([N+](=O)[O-])c1	-9.1%	-23.8%	-0.1%	-3.4%	2.7%
COc1cccc2c1OCC/C2=N\NC(=O)COc1ccc(C)cc1	1.4%	30.1%	15.1µM*	6.9%	-0.8%
COc1cccc(OC)c1C(=O)Nc1ccc(S(=O)(=O)Nc2nccc(C)n2)cc1	x	3.3%	5.2%	x	x
Cc1ccc(/C=C2\SC(=O)N(CCC(=O)N3CCN(C)CC3)C2=O)cc1	24.1%	x	13.5µM*	u	u
CCc1ccc(C2=CC(c3cccc(OC)c3OC)n3c(nc4ccccc43)N2)cc1 (stereo unspecified)	x	x	4.26µM*	x	x
COc1ccc(C(CNC(=O)C(CCSC)NC(=O)c2ccccc2OC)N2CCCCC2)cc1 (stereo unspecified)	-4.0%	x	2.0%	4.5%	0.5%
O=C(N/N=C/c1ccc(O)c(O)c1)N/N=C/c1ccc(O)c(O)c1	-13.8%	x	5.36µM*	7.3%	0.0%
CC1CC1C(=O)OCC(=O)Nc1cccc([N+](=O)[O-])c1 (stereo unspecified)	6.0%	1.7%	-15.3%	4.5%	-1.4%
CC1=NOC(=O)/C1=C\c1ccc(-c2ccc(Br)cc2C(=O)O)o1	-3.4%	x	u	3.4%	0.0%
Cc1cc(=O)c2c(O)c3c(O)cc(=O)c4c3c3c(cc(O)c1c23)C(C)(C)C=4O	x	-10.9%	x	x	x
CCc1ccc(CN(Cc2ccco2)C(=O)COc2ccc(Cl)cc2C)cc1	x	-19.5%	-18.1%	x	x
O=C1c2ccccc2C(=O)N1CSc1nnc(Nc2ccccc2F)s1	8.6%	6.31µM*	1.5%	14.0%	3.6%
O=C(NCCc1cccc(Cl)c1)c1ccc2c(c1)OCO2	0.447µM*	x	1.51µM*	2.59µM*	0.316µM*
COc1ccccc1NC(=O)Nc1nc(C(C)(C)C)cs1	15.2%	5.8%	8.49µM*	-4.2%	-2.6%
Cn1c(SCC(=O)NCc2cccs2)nnc1-c1cccs1	x	-14.4%	2.7%	x	x
Clc1cccc(CSc2ccc(-c3ccco3)nn2)c1	27.0%	25.7%	21.3µM*	8.5%	11.7%
COc1cccc(C(=O)Nc2cccc(-c3ccccc3)c2)c1	2.8%	x	21.3µM*	1.0%	1.6%
Cc1cccc(C)c1NC(=O)c1cc2c(=O)c3ccccc3oc2nc1C(F)(F)F	-0.7%	-9.9%	4.8%	-1.7%	-1.9%
Cc1cc(C(=O)Nc2ccccc2C(=O)O)c(C)o1	1.2%	x	23.9µM*	2.7%	-1.8%
O=C(/C=C\Nc1ccccn1)c1ccccc1	0.355µM*	2µM*	0.675µM*	0.517µM*	0.631µM*
O=C(Nc1ccccc1C(=O)N1CCCCC1)c1cccs1	-1.3%	x	1.8%	0.7%	-0.4%
COc1ccc(-c2nc3c(C#N)c[nH]n3c2NC2CCCCC2)cc1	x	x	-10.1%	x	x
COc1ccc(CC2(CO)CCN(Cc3cccnc3)CC2)cc1	u	x	15.1µM*	5.5%	-1.2%
Cc1ccc(C)c(OCC(=O)N/N=C/c2ccsc2)c1	2.5%	8.5%	-2.3%	3.7%	-2.3%
O=C(Nc1ccccc1Cl)C(Cl)C(=O)c1ccccc1 (stereo unspecified)	4.6%	-19.9%	u	7.2%	19.7%
O=C(Nc1ccc(-c2nc3cccnc3s2)cc1)c1ccc(Br)o1	3.98µM*	3.16µM*	u	2.91µM*	2.82µM*
CC(C)Oc1ccc(CN2CCC(n3nccc3NC(=O)C3CC3)CC2)cc1	1.0%	x	-2.5%	3.0%	-0.1%
O=C(/C=C/c1ccco1)Nc1ccccc1C(=O)O	2.82µM*	12.6µM*	2.69µM*	10.3µM*	2µM*
Cc1ccc(-c2nc(NC(=O)CSc3nc(C)nc4sc5c(c34)CCCC5)ns2)cc1	x	1.4%	-3.0%	x	x

Source: PubChem BioAssay (National Center for Advancing Translational Sciences (NCATS))
